# Experimental data from ChEMBL document CHEMBL1961873, “Compounds: GSK PKIS; Assays: Nanosyn kinase panel” (2012).
# “And” between values parts separate entries of the source, which are not always exact repeats. Equal values may be shown once.
# Key:
# [1] = molecular target: MAP/microtubule affinity-regulating kinase 3 (Homo sapiens) (UniProt P27448); conditions: at 1 µM;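 further: reported values are averaged percent inhibition of MARK3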
# [2] = molecular target: T1, MAP/microtubule affinity-regulating kinase 4 (Homo sapiens) (UniProt Q96L34); conditions: at 0.1 µM
# T1 sequence (whole entry): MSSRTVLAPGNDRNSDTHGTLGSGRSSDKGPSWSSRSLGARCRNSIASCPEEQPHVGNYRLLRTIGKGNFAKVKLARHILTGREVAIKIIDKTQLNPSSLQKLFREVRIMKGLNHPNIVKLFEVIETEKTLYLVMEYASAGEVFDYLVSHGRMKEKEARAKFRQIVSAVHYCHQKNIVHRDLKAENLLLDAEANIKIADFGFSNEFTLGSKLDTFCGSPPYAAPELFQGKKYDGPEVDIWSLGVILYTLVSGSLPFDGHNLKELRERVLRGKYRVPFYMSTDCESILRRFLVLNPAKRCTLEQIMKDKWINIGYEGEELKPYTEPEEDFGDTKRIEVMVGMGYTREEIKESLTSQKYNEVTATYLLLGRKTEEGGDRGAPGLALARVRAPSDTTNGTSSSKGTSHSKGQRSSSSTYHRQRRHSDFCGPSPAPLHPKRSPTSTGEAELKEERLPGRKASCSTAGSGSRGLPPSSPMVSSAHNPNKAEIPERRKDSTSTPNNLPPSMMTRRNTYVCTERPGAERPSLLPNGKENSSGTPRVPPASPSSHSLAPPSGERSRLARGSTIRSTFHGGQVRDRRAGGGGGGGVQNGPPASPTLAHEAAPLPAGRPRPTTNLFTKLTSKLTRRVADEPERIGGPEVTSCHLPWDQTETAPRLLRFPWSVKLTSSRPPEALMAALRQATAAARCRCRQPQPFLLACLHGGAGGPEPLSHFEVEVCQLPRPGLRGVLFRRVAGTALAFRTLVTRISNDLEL
# [3] = molecular target: T1, MAP/microtubule affinity-regulating kinase 4 (Homo sapiens); conditions: at 1 µM
# [4] = molecular target: Maternal embryonic leucine zipper kinase (Homo sapiens) (UniProt Q14680); conditions: at 0.1 µM
# Sequence of Maternal embryonic leucine zipper kinase (Homo sapiens) (Q14680 whole entry, looked up): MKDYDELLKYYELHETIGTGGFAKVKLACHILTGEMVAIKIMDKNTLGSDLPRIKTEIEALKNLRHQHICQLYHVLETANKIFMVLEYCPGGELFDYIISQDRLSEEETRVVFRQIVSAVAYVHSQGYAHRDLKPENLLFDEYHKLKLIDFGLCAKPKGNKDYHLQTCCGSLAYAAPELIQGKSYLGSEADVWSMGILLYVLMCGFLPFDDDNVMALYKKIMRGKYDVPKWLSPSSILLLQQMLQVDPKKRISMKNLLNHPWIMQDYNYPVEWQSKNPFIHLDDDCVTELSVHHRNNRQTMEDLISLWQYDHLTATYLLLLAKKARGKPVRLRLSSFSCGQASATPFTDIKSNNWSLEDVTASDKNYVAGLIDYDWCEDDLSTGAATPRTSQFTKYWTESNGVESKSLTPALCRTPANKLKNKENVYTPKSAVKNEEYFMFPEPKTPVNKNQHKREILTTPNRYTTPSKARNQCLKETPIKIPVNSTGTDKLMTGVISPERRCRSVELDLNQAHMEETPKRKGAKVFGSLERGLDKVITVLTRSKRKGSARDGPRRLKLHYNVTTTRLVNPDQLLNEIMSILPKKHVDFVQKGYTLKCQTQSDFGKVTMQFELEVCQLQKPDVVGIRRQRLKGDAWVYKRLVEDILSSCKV
# [5] = molecular target: Maternal embryonic leucine zipper kinase (Homo sapiens) (UniProt Q14680); conditions: at 1 µM
# [6] = molecular target: MAP kinase-interacting serine/threonine-protein kinase 1 (Homo sapiens) (UniProt Q9BUB5); conditions: at 0.1 µM
# Sequence of MAP kinase-interacting serine/threonine-protein kinase 1 (Homo sapiens) (Q9BUB5 whole entry, looked up): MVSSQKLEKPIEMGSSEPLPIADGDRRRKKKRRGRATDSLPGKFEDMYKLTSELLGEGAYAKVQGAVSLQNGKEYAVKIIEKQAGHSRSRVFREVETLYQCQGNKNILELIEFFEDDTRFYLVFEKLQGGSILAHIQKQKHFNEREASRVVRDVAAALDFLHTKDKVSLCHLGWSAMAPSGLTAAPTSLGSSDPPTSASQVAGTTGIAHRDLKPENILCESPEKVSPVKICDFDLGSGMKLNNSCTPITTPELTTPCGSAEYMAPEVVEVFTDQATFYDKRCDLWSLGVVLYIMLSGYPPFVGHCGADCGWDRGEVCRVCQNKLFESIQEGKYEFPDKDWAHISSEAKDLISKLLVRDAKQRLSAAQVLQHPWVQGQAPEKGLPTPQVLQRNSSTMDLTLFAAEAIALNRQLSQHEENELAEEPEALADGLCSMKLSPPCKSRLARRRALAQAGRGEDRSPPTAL
# [7] = molecular target: MAP kinase-interacting serine/threonine-protein kinase 1 (Homo sapiens) (UniProt Q9BUB5); conditions: at 1 µM
# [8] = molecular target: MAP kinase-interacting serine/threonine-protein kinase 2 (Homo sapiens) (UniProt Q9HBH9); conditions: at 0.1 µM
# Sequence of MAP kinase-interacting serine/threonine-protein kinase 2 (Homo sapiens) (Q9HBH9 whole entry, looked up): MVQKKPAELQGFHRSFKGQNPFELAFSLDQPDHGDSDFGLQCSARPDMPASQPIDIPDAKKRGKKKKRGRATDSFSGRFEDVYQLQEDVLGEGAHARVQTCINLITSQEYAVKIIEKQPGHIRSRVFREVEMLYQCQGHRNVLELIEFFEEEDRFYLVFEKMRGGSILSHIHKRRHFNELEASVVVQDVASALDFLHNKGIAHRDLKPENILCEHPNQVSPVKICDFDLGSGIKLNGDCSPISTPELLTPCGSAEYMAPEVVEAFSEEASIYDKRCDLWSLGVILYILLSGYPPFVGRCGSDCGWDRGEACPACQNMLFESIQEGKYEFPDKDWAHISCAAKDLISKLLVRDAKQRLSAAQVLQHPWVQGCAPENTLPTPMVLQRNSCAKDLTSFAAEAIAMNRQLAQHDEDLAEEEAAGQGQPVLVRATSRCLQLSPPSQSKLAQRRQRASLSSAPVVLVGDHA
# [9] = molecular target: MAP kinase-interacting serine/threonine-protein kinase 2 (Homo sapiens) (UniProt Q9HBH9); conditions: at 1 µM
# [10] = molecular target: Serine/threonine-protein kinase MARK2 (Homo sapiens) (UniProt Q7KZI7); conditions: at 0.1 µM;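 further: mean percent inhibition of PAR-1Balpha kinase activity, reported from the GSK PKIS screen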
# Sequence of Serine/threonine-protein kinase MARK2 (Homo sapiens) (Q7KZI7 whole entry): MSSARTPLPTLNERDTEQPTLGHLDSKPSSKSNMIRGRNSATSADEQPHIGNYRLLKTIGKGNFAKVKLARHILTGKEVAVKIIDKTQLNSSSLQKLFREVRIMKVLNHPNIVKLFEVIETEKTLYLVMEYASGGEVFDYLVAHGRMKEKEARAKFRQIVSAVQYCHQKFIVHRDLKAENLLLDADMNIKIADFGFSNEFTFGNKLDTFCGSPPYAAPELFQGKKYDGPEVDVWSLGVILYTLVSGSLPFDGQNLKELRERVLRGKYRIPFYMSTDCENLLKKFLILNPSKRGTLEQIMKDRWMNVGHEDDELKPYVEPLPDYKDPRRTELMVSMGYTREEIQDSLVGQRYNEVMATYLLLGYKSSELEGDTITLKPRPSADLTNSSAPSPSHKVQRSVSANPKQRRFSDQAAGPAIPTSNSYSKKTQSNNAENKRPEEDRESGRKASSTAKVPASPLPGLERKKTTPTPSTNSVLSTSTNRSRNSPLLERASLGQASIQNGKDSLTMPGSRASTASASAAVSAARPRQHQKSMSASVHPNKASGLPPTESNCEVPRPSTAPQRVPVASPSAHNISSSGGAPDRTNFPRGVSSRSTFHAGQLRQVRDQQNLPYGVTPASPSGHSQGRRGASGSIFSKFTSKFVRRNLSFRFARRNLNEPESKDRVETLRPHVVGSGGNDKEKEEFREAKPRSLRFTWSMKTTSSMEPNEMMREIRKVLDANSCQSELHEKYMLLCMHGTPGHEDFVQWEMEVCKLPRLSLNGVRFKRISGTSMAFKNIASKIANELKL
# Sequence of MAP/microtubule affinity-regulating kinase 3 (Homo sapiens) (P27448 whole entry, looked up): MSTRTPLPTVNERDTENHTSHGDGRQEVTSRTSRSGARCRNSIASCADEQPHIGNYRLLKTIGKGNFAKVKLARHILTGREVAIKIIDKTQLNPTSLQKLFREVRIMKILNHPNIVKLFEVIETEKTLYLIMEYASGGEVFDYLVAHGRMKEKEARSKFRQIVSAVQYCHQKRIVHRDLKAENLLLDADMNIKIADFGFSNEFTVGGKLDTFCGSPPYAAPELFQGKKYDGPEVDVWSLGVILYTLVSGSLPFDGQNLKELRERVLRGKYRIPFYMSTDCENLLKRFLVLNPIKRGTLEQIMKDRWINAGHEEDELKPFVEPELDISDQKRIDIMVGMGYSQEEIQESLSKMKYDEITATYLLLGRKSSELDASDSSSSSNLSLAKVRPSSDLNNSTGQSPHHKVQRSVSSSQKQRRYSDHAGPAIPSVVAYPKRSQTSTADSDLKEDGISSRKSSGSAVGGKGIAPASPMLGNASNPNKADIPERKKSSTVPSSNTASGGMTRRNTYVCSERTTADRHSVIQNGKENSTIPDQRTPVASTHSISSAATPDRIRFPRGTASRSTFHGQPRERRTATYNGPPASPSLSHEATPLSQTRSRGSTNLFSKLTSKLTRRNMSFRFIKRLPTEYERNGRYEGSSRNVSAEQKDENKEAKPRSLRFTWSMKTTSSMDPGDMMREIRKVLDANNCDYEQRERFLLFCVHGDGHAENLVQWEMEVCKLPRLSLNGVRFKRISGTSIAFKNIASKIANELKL
Compound,inhibition [1],inhibition [2],inhibition [3],inhibition [4],inhibition [5],inhibition [6],inhibition [7],inhibition [8],inhibition [9],inhibition [10]
Fc1cccc(COc2ccc(Nc3ncncc3C#Cc3ccccc3)cc2Cl)c1,4.26%,0.48%,1.07%,3.34%,4.69%,3.32%,11.8%,2.53%,6.84%,0.96%
O=C(Nc1n[nH]c2nnc(-c3cccnc3)cc12)C1CC1,1.25%,0.54%,0.56%,-0.51%,1.48%,0.68%,-0.29%,0.77%,2.11%,0.83%
Nc1nonc1-c1nc2cnccc2n1C1CC1,22.6% and 19%,3.74% and 2.4%,11% and 8.22%,10.2% and 12.6%,66.9% and 71.4%,3.95% and 1.61%,9.32% and 10.2%,4.37% and 1.55%,18.2% and 15.1%,3.55% and -0.71%
Cc1nnc(-c2cccc(-c3ccc(C(=O)NCC4CC4)cc3)c2)o1,7.47%,1.79%,2.85%,0.44%,6.34%,4.66%,6.32%,2.35%,6.05%,0.64%
CCCNc1cccc(-n2ncc3c(N/N=C/c4ccncc4)ncnc32)c1,9.23%,0.58%,9.44%,-0.14%,3.93%,31.2%,69.1%,37.6%,72.2%,0.04%
CS(=O)(=O)CCNCc1ccc(-c2ccc3ncnc(Nc4ccc(OCc5cccc(C(F)(F)F)c5)cc4)c3c2)o1,3.96%,1.47%,2.54%,3.5%,11.4%,2.34%,6.48%,0.53%,5.47%,0.72%
NS(=O)(=O)c1ccc(N/N=C2\C(=O)Nc3cccc(CCc4ccncc4)c32)cc1,3.11%,2.47%,4.28%,4.76%,34.7%,1.05%,0.27%,0.14%,1.83%,0.98%
COC(=O)Nc1nc2ccc(Oc3ccc(NC(=O)Nc4cc(C(F)(F)F)ccc4F)cc3)cc2s1,-0.18%,-0.51%,0.37%,1.63%,3.51%,4.79%,15.7%,2.41%,7.88%,-8.34%
COc1cccc(Nc2nccc(-c3cnn4ncccc34)n2)c1,29.6%,0.65%,17.3%,5.16%,52.3%,2.14%,11.3%,3.27%,22.7%,1.23%
CS(=O)(=O)Nc1ccc(-c2cc(-c3ccccc3)cc(C(N)=O)c2N)cc1,0.12%,0.69%,0.98%,3.07%,7.77%,1.45%,4.03%,-0.47%,3.27%,-0.25%
CS(=O)(=O)Nc1ccc(-c2ccc3c(NC(=O)C4CC4)n[nH]c3c2)cc1,0.81%,2.19%,2.82%,2.17%,3.47%,2.36%,2.11%,1.69%,1.32%,-0.79%
CCS(=O)(=O)c1ccc(OC)c(Nc2ncc(-c3cccc(C(C)=O)c3)o2)c1,10.1%,0.67%,1.52%,2.17%,7.46%,3.04%,12.2%,2.96%,6.18%,-1.1%
Cc1cc(O)cc(C)c1/C=C/c1cncc(C(=O)OC(C)(C)C)c1,1.89%,0.38%,0.19%,3.07%,5.89%,4.59%,16.7%,1.84%,9.67%,0.13%
OCCCNc1nccc(-c2c(-c3ccc(F)cc3)nn3cc(C(F)(F)F)ccc23)n1,3.84%,0.24%,2.09%,0.52%,2.27%,2.61%,6.2%,2.75%,3.6%,-1.06%
CN(c1ccc(NC(=O)NCCN2CCOCC2)cc1)c1ccnc(Nc2ccc(CS(C)(=O)=O)cc2)n1,9.85%,1.24%,5.47%,2.36%,7.07%,2.87%,8.84%,2.32%,9.63%,0.88%
COc1ccccc1-c1cc(/C=C2\C(=O)Nc3ncc(Br)cc32)cc(Br)c1O,1.27%,2.01%,5.18%,4.33%,8.21%,4.21%,11.7%,7.61%,40.1%,-0.96%

Compound,inhibition [1],inhibition [2],inhibition [3],inhibition [4],inhibition [5],inhibition [6],inhibition [7],inhibition [8],inhibition [9],inhibition [10]
NC(=O)c1ccc2c(-c3ccnc(NCCCO)n3)c(-c3ccc(F)cc3)nn2c1,21.9%,1.93%,2.67%,6.11%,6.85%,4.56%,13.4%,3.16%,7.35%,1.93%
CS(=O)(=O)CCNCc1ccc(-c2ccc3ncnc(Nc4ccc(OCc5ccccc5)cc4)c3c2)o1,-0.22%,2.33%,1.3%,6.32%,3.76%,2.89%,6.82%,3.2%,15.7%,-0.24%
CNC(=O)c1sc(-n2cnc3cc(OC)c(OC)cc32)cc1OCc1ccccc1C(F)(F)F,3.64%,2.02%,3.13%,2.63%,2%,3.25%,4.03%,0.55%,2.13%,-0.7%
CN1CCC(C(=O)Nc2n[nH]c3nc(-c4ccc(O)cc4)c(Br)cc23)CC1,2.99% and 3.23%,2.14% and -0.03%,4.18% and 0.65%,3.6% and 2.34%,11.7% and 8.84%,55.1% and 58%,77.6% and 84.9%,6.5% and 5.49%,36.9% and 34.7%,1.43% and -2.51%
FC(F)(F)CNc1nccc(-c2cnn3ncccc23)n1,-0.26%,1.01%,0.89%,5.66%,27.5%,4.07%,20.6%,2.55%,26.4%,0.47%
COc1cc(N2CCN(C(C)C)CC2)ccc1Nc1nc(Nc2cccc(F)c2C(=O)O)c2cc[nH]c2n1,4.97%,1.88%,5.09%,2.86%,7.68%,3.1%,5.88%,1.57%,5.1%,1.11%
O=C1Nc2ccccc2/C1=C1\CCc2cc(O)ccc21,40.1%,7.29%,33.1%,11.1%,56.8%,3.12%,7.84%,2.73%,15.9%,5.04%
O=C(O[C@H]1CN[C@H](C#Cc2cc3ncnc(Nc4ccc(OCc5cccc(F)c5)c(Cl)c4)c3s2)C1)N1CCOCC1,10.1%,1.79%,0.94%,3.76%,4.67%,4.6%,11.4%,5.13%,13.2%,6.4%
CC1(C)CC(n2cnc(-c3ccc(F)cc3)c2-c2ccnc(N)n2)CC(C)(C)N1,1.48%,1.1%,1.23%,2.12%,3.51%,1.11%,2.81%,0.35%,0.79%,0.16%
COc1ccc2ncn(-c3cc(O[C@H](C)c4ccccc4C(F)(F)F)c(C(N)=O)s3)c2c1,1.97%,-0.65%,5.41%,-0.14%,2.51%,-0.15%,3.25%,0.74%,4.03%,0.4%
O=C(O[C@H]1CN[C@H](C#Cc2cc3ncnc(Nc4ccc5c(cnn5Cc5ccccc5)c4)c3s2)C1)N1CCOCC1,2.28%,0.43%,2.44%,-2.54%,-1.35%,1.01%,9.35%,0.04%,11.5%,-1.65%
CNC(=O)c1cncc(/C=C/c2ccccc2C)c1,6.03%,1.26%,3.49%,1.3%,4.29%,4.95%,29.4%,2.12%,14.9%,1.19%
CN1CCC(n2cnc(-c3ccc(F)cc3)c2-c2ccnc(NCCO)n2)CC1,6.04%,0.86%,2.05%,2.15%,5.49%,4.71%,15.9%,2.63%,8.42%,-0.26%
Cn1c(-c2nonc2N)nc2cnccc21,9.08%,1.25%,3.94%,7.95%,22.1%,3.39%,7.55%,2.67%,16.9%,0.44%
CCOc1ccc2c(-c3ccnc(Nc4cc(OC)cc(C(F)(F)F)c4)n3)cnn2n1,-0.83%,-0.72%,2.36%,3.83%,10.3%,4.65%,8.47%,2.3%,4.37%,0.85%
